In the library only some 4.8% were active in any assay of this set; here they are far more common.
Beta cell apopt – blocks beta cell apoptosis; 300,000 tested, 0.8% active; INS-1E cytokine-induced death, ATP luminescence, 48 h; percent of positive-control rescue, neutral wells zero; protection from apoptosis, % (concentration not given with the values);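 active = Every replicate reaches about 75%, or at least half do and their mean reaches it too, limit read from the data; inconclusive = At least half of replicates reach the limit but their mean does not; inactive = Under half of replicates reach the limit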;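 also: higher means more ATP so stronger rescue from cytokine killing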
CSC inhib – blocks cancer stem cells; cancer stem cell-like cells viability, luminescence; 300,000 tested, 1.1% active; AID 2717; inhibition, % at 7.5 µM; in the data active = inhibition above about 75%; inconclusive = no clear call, values can overlap the other calls; tested in HMLE shEcad cells
Mdm2 MdmX PPI – human Mdm2/MdmX binding inhibition | SaOS-2 split-luciferase Mdm2/MdmX complementation, luminescence | 330,000 tested, 3% active | AID 485346 | inhibition, % at 8 µM;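 active = inhibition of at least 50% at 8 µM in the primary screen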
Target sequence (O15151 whole entry, looked up): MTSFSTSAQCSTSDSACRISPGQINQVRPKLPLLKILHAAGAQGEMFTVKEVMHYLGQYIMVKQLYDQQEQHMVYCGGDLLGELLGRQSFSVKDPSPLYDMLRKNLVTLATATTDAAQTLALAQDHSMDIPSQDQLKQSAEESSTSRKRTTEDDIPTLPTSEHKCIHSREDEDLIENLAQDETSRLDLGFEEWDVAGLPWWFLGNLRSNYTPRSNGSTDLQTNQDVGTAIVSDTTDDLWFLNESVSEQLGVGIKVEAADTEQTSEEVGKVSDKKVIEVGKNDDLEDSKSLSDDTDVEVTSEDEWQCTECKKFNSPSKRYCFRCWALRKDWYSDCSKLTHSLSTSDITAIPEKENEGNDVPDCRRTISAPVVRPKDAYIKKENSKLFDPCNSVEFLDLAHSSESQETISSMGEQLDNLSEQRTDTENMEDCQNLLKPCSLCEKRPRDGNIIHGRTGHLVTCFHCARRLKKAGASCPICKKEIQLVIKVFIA
Target sequence (Q00987 whole entry, looked up): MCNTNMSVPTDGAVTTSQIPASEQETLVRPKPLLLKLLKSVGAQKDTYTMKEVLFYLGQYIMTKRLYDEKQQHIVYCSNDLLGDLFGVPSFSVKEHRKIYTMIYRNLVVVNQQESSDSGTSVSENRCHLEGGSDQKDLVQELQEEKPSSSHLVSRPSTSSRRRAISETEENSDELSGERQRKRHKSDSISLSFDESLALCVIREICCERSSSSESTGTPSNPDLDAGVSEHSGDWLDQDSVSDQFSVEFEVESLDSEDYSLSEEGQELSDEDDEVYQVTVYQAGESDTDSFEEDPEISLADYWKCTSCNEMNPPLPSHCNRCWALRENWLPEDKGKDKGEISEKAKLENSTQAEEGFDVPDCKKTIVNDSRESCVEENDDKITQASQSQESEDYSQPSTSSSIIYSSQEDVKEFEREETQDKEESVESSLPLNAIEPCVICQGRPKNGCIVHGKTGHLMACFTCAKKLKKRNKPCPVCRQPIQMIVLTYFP
MPTP inh – inhibitors of mitochondrial permeability transition pore | inhibition, % at 10 µM | 360,000 tested, 1.4% active | isolated mouse mitochondria, Ca2+ swelling absorbance, 30 min;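 active = inhibition of 50% or more, scaled per plate between neutral and stimulator controls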
Calb FLC – affects C. albicans growth with fluconazole. C. albicans CaCi-2 (fluconazole-resistant clinical isolate) + fluconazole, Alamar Blue growth, 48 h. growth inhibition, % (test concentration not listed). 300,000 tested, 0.57% active. AID 1979;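 active = growth inhibition above about 58% in most replicates, limit read from the data, passing the limit was not always enough; inconclusive = exactly half the replicates above a set limit; inactive = most replicates below a set limit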;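 also: all wells also contain fluconazole at 8 µg/ml as a sub-toxic cotreatment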
Of the large screens only hits and unclear results are named; the others gave an inactive call.

O=C(NC12CC3CC(CC(C3)C1)C2)c1ccc([N+](=O)[O-])o1	CSC inhib 79.5
CC1=CC(C)(C)N(C(=O)CSc2nnc(-c3ccc(C)cc3)o2)c2ccc(C)cc21	Beta cell apopt 82.1 (no result: CSC inhib)
CCCCC(CC)CN1C(=O)/C(=C/c2ccncc2)SC1=S (stereo unspecified)	Beta cell apopt 88, CSC inhib 107
O=C(Nc1cccc(Cl)c1N1CCCC1)c1cccc(-c2cc3ccccc3oc2=O)c1	CSC inhib 84
Nc1ccc(-c2nc3ccccc3[nH]2)cc1	none (no result: Beta cell apopt)
Cc1ccc(Cl)cc1N1CCN(C(CC(C)C)c2nnnn2CC2CCCO2)CC1 (stereo unspecified)	CSC inhib 101.3
CC(=O)Nc1ccc(S(=O)(=O)NCCC(=O)NCc2ccncc2)cc1	none (no result: CSC inhib)
COc1cc(/C=N/NC(N)=S)ccc1OCc1ccc(C)cc1	CSC inhib 76.1
O=[N+]([O-])c1cccc(/C=N/n2cnnc2)c1	Beta cell apopt 82
CCOc1ccc2nc(NC(=O)c3cccc(-c4cc5ccccc5oc4=O)c3)sc2c1	Beta cell apopt 81 (no result: Mdm2 MdmX PPI)
COc1ccc(Cc2nnc(SCC(=O)N(C)CC(=O)Nc3ccc(C)cc3)o2)cc1	none
COc1ccc(O)c(C(=O)c2cnc3nc4ccccc4n3c2)c1	Beta cell apopt 83 (no result: Mdm2 MdmX PPI)
Cc1noc2ncnc(Sc3ccc(Cl)cc3)c12	Calb FLC 86
COc1cc(C=C2CCCC(=Cc3ccc(OCC4CO4)c(OC)c3)C2=O)ccc1OCC1CO1 (stereo unspecified)	none (no result: Beta cell apopt, CSC inhib, Mdm2 MdmX PPI, Calb FLC)
O=[N+]([O-])/C=C/c1cn(Cc2ccc(F)cc2)c2ccccc12	Beta cell apopt 78, CSC inhib 137
CC(=O)c1ccc(NC(=S)NCc2cccnc2)cc1	Beta cell apopt 100
C[C@@H](c1ccccc1)N1C[C@H](COCc2ccccc2)Oc2cc(N3CCC[C@@H]3CO)ccc2S1(=O)=O	none (no result: Beta cell apopt, CSC inhib, Mdm2 MdmX PPI, Calb FLC)
COc1ccccc1N1CC(C)(C)C(=O)N(C(=O)c2ccc(Cl)cc2)C1=S	Beta cell apopt 85.1
CCN(c1ccccc1)S(=O)(=O)c1cc(NC(=O)C2CC2)ccc1Cl	none (no result: Calb FLC)
CC1CCN(S(=O)(=O)c2cccc(C(=O)N3CCN(c4ccc(F)cc4)CC3)c2)CC1	none
CN(C)CCCNCCCNC(=O)/C(=N\O)c1ccccc1	none
CN1CCc2c(sc3nc(SCC(N)=O)n(-c4ccccc4)c(=O)c23)C1	none
COc1ccc(/C=C/C(=O)N(c2ccccn2)C2CCCCC2)cc1OC	Calb FLC 83
NS(=O)(=O)c1ccc(NNC(=O)c2sccc2Cl)cc1	none
COc1cc(NC(=O)c2ccc([N+](=O)[O-])o2)ccc1NC(=O)c1cccs1	Beta cell apopt 77.7
CCCn1c(=N)n(CC(=O)c2ccc([N+](=O)[O-])cc2)c2ccccc21	Calb FLC 98.9
COc1ccc2sc(-c3ccccc3OC)c(-c3ccc(O)cc3)c2c1	CSC inhib 108.5 (no result: Calb FLC)
O=c1[nH]c(-c2ccccc2)c(-c2ccccc2)o1	none
CSCCC(C(=O)Nc1c(C)cccc1C)N(Cc1ccccc1)Cc1ccccc1 (stereo unspecified)	none (no result: Beta cell apopt, CSC inhib, Mdm2 MdmX PPI, Calb FLC)
O=C(O)COn1c(-c2ccccc2)nc2ccc([N+](=O)[O-])cc21	none
COCCOC(=O)N1CCCCC1c1cc(C(=O)NCc2ccc(Cl)c(Cl)c2)no1 (stereo unspecified)	none (no result: Beta cell apopt, CSC inhib, Mdm2 MdmX PPI, Calb FLC)
CC(C)c1nc2sc3ccccc3c(=O)c2c(=O)n1Cc1ccccc1	CSC inhib 77
CN(Cc1ccc(Cl)c(Cl)c1)C(C(=O)NCc1ccccc1)c1ccco1 (stereo unspecified)	none (no result: Beta cell apopt, CSC inhib, Mdm2 MdmX PPI, Calb FLC)
Cc1ccc(S(=O)(=O)N2[C@H](CC(=O)c3ccc(Cl)c(Cl)c3)OC[C@@H]2C(C)C)cc1	none (no result: Beta cell apopt, CSC inhib, Mdm2 MdmX PPI, Calb FLC)
CN(C)CCCNC(=O)/C(=C/c1ccc(-c2ccc([N+](=O)[O-])cc2)o1)NC(=O)c1ccccc1	none
Cc1ccc(S(=O)(=O)Nc2ccc(-c3csc(-c4ccccc4)n3)cc2)cc1	CSC inhib 112.0
Cc1cccc(NC2=C(NC(=O)c3ccccc3)C(=O)c3ccccc3C2=O)c1	Beta cell apopt 78
COc1ccc([C@H]2N[C@]3(CCCN(CC4CCCCC4)C3=O)[C@H]3C(=O)N(Cc4ccccc4)C(=O)[C@@H]23)cc1	none (no result: Beta cell apopt, CSC inhib, Mdm2 MdmX PPI, Calb FLC)
O=C(Nc1cc(C(F)(F)F)ccc1N1CCCCC1)c1ccc(Br)o1	CSC inhib 82.4
Cc1ccc(C)c(SCC(=O)Nc2cccnc2Cl)c1	Calb FLC 123 (no result: CSC inhib)
CCCCNC1=CC(=O)C(=O)c2ccccc21	Beta cell apopt 99.1, Calb FLC inconclusive
CCCC(c1nnnn1CC1CCCO1)N1CCN(c2cc(Cl)ccc2C)CC1 (stereo unspecified)	CSC inhib 99.3
COC(=O)c1cc(NC(=O)c2cc(-c3ccccc3Cl)oc2C(F)(F)F)ccc1N1CCOCC1	CSC inhib 89
O=S(=O)(Nc1ccc(-c2csc(-c3ccccc3)n2)cc1)c1ccccc1	CSC inhib 148.5
CN1CCN(c2ccc(CNC(=O)C3(C)Cc4c(-c5ccccc5)ccnc4O3)cc2)CC1 (stereo unspecified)	none (no result: Beta cell apopt, CSC inhib, Mdm2 MdmX PPI, Calb FLC)
COc1ccccc1Cn1c(C)nc2ccccc21	none
O=C(NNc1ccc(Cl)cc1)c1sccc1Cl	CSC inhib 94, Calb FLC 105
CCCCCCCCN1C(=O)[C@H](CC(=O)NCC2CCCCC2)C[C@@]2(C(=O)OC)CCCCC=C12	none (no result: Beta cell apopt, CSC inhib, Mdm2 MdmX PPI, Calb FLC)
COCCOC1CCN(C(=O)c2cc(COc3ccc(-n4cncn4)cc3)on2)CC1	none
CCc1nc2ccc(C(=O)NCCCn3ccnc3)cn2c1N(C)Cc1ccc(Cl)cc1	none (no result: Beta cell apopt, CSC inhib, Mdm2 MdmX PPI, Calb FLC)
Cc1ccc(C)c(OCCCCN2CCNCC2)c1C	CSC inhib 129
CCc1cc2ccc(C)cc2nc1SCC(=O)NC1CCCC1	none (no result: CSC inhib)
CC1(C(=O)NS(=O)(=O)Cc2cccc(Cl)c2)CCN1C(=O)c1cccc(F)c1 (stereo unspecified)	none (no result: Beta cell apopt, CSC inhib, Mdm2 MdmX PPI, Calb FLC)
CNC(=S)N/N=C/C1=CCC2CC1C2(C)C (stereo unspecified)	none
CN(C)Cc1cn(CC[C@@H]2CC[C@@H](NC(=O)Nc3ccccc3F)[C@@H](CO)O2)nn1	none (no result: Beta cell apopt, CSC inhib, Mdm2 MdmX PPI, Calb FLC)
O=[N+]([O-])c1ccc(NC(c2ccccc2)c2ccc3cccnc3c2O)cc1 (stereo unspecified)	none (no result: Beta cell apopt, CSC inhib, Mdm2 MdmX PPI, Calb FLC)
Cc1nn(C)cc1C(=O)Nc1cc(Oc2ccc(Cl)cc2)cc([N+](=O)[O-])c1	none
COc1cc2sc(-c3ccccc3OC)c(-c3ccc(O)cc3)c2cc1OC	CSC inhib 80.2 (no result: Calb FLC)
C[C@@H]1COc2cc(N3CCC[C@@H]3CO)ccc2S(=O)(=O)N1	none (no result: Beta cell apopt, CSC inhib, Mdm2 MdmX PPI, Calb FLC)
Cc1cccc(C(=O)Nc2cccc(NC(=O)c3ccccc3)c2)c1	none
Cn1c(CNC(=O)c2ccccc2F)nnc1SCCOc1ccccc1	none
CS(=O)(=O)N(CC(=O)NCCSCc1cccc(Cl)c1)c1ccccc1F	none
CCOC(=O)C(=NCCCN1CCOCC1)NNc1cccc(C(F)(F)F)c1	CSC inhib 85.5, Calb FLC 129.4

High-throughput results as filed in PubChem BioAssay.
